# ChEMBL document CHEMBL2218924, “A broad activity screen in support of a chemogenomic map for kinase signalling research and drug discovery” (Biochem J, 2013)
# Tests used:
# [1] = target: Tyrosine-protein kinase SYK (Homo sapiens) (UniProt P43405); conditions: at 10 µM
# [2] = target: T1, Mitogen-activated protein kinase kinase kinase 7 (Homo sapiens) (UniProt O43318); conditions: at 1 µM
# T1 sequence (whole entry): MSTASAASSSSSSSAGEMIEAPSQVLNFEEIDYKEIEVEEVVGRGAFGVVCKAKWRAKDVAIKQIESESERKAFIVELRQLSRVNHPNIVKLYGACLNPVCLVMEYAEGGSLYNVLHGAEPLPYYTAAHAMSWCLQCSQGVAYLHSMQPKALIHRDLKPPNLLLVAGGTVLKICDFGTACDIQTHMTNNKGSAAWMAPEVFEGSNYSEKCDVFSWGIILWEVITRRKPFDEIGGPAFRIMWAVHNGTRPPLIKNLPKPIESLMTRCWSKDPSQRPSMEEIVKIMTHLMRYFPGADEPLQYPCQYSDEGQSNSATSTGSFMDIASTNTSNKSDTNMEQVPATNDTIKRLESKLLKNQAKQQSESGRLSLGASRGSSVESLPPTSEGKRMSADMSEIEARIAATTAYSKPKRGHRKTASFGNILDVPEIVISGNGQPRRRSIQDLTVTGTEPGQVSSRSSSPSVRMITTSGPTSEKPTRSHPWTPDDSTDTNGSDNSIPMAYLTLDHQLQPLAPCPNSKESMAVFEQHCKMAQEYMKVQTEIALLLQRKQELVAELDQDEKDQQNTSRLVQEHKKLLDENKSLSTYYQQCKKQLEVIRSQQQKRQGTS
# [3] = target: T1, Mitogen-activated protein kinase kinase kinase 7 (Homo sapiens); conditions: at 10 µM
# [4] = target: T2, Serine/threonine-protein kinase TAO1 (Homo sapiens) (UniProt Q7L7X3); conditions: at 1 µM
# T2 sequence (whole entry): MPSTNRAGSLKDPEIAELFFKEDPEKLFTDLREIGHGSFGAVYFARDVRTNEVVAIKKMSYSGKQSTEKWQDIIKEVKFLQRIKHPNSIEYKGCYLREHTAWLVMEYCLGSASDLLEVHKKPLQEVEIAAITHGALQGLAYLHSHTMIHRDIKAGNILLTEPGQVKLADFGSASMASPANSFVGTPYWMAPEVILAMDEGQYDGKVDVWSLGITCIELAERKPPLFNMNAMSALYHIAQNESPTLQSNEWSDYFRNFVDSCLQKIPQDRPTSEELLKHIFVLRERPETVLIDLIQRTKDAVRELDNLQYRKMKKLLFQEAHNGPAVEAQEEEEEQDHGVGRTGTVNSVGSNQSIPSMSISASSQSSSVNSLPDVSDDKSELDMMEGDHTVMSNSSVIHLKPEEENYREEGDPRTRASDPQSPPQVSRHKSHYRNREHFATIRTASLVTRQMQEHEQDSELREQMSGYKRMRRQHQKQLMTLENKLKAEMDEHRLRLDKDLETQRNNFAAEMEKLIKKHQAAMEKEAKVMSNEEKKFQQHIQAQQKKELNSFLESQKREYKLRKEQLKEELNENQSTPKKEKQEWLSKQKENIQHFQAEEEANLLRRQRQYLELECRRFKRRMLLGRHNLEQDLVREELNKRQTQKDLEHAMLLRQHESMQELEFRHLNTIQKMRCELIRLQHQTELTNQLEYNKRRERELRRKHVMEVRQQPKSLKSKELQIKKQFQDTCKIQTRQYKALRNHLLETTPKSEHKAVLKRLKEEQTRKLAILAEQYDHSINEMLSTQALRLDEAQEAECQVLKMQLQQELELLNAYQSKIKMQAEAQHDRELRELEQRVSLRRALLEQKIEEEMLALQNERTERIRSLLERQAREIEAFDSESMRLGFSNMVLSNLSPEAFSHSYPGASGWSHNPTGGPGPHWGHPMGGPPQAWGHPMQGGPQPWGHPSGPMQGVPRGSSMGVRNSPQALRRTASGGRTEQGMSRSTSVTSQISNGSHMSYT
# [5] = target: T2, Serine/threonine-protein kinase TAO1 (Homo sapiens); conditions: at 10 µM
# [6] = target: T3, Serine/threonine-protein kinase TAO2 (Homo sapiens) (UniProt Q9UL54); conditions: at 1 µM
# T3 sequence (whole entry): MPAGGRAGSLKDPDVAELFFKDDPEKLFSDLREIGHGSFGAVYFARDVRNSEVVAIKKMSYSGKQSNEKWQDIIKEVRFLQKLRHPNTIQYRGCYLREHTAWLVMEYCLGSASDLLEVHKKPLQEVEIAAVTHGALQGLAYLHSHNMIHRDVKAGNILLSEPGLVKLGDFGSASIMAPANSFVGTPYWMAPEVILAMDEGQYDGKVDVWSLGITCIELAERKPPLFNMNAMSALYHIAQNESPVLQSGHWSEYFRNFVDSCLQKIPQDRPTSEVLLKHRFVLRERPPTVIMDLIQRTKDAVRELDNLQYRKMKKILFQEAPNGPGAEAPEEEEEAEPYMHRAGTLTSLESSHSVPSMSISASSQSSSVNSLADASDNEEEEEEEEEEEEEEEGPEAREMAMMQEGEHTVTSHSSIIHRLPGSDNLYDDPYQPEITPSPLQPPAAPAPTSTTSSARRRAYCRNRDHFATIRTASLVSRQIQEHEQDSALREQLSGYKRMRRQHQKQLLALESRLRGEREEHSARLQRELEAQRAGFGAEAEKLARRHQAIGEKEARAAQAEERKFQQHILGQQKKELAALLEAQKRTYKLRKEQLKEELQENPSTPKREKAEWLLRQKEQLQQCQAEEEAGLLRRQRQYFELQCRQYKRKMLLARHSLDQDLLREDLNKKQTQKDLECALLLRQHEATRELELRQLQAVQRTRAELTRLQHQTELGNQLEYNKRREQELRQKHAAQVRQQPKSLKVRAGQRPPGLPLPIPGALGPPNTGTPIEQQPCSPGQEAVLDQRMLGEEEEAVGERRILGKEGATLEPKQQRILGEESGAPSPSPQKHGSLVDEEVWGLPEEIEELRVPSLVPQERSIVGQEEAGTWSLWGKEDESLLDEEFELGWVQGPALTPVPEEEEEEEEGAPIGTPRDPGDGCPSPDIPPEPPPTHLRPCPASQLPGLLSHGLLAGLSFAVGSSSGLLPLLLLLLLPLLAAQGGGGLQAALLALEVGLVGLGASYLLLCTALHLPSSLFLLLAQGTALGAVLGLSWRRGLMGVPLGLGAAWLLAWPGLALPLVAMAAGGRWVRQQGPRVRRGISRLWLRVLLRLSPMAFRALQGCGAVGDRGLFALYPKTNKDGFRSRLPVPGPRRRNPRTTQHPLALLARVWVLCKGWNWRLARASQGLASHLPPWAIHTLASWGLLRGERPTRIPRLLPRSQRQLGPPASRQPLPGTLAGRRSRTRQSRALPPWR
# [7] = target: T3, Serine/threonine-protein kinase TAO2 (Homo sapiens); conditions: at 10 µM
# [8] = target: T4, Serine/threonine-protein kinase TAO3 (Homo sapiens) (UniProt Q9H2K8); conditions: at 1 µM
# T4 sequence (whole entry): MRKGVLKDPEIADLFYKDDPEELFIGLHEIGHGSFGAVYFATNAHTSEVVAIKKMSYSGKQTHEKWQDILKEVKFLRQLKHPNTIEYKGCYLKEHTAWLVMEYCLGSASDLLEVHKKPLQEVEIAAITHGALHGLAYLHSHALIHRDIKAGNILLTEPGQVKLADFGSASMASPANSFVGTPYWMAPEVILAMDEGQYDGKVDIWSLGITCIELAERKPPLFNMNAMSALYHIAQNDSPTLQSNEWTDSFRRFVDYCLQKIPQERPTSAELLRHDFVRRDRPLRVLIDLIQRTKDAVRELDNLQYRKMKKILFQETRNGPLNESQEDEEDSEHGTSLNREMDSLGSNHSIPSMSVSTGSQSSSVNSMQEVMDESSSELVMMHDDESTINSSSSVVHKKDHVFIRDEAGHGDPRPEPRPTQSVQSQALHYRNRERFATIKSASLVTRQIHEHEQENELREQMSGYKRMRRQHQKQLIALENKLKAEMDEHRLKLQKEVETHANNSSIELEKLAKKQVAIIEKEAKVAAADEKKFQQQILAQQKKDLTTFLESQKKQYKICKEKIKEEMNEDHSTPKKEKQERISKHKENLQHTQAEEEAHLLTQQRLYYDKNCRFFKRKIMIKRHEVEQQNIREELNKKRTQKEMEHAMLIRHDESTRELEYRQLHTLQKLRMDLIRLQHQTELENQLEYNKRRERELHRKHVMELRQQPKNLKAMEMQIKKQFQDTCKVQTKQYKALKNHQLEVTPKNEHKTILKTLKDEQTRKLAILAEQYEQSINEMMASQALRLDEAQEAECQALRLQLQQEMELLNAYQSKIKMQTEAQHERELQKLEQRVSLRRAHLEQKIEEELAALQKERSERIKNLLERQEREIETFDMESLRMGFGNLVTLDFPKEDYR
# [9] = target: T4, Serine/threonine-protein kinase TAO3 (Homo sapiens); conditions: at 10 µM
# [10] = target: T5, Serine/threonine-protein kinase TBK1 (Homo sapiens) (UniProt Q9UHD2); conditions: at 1 µM
# T5 sequence (whole entry): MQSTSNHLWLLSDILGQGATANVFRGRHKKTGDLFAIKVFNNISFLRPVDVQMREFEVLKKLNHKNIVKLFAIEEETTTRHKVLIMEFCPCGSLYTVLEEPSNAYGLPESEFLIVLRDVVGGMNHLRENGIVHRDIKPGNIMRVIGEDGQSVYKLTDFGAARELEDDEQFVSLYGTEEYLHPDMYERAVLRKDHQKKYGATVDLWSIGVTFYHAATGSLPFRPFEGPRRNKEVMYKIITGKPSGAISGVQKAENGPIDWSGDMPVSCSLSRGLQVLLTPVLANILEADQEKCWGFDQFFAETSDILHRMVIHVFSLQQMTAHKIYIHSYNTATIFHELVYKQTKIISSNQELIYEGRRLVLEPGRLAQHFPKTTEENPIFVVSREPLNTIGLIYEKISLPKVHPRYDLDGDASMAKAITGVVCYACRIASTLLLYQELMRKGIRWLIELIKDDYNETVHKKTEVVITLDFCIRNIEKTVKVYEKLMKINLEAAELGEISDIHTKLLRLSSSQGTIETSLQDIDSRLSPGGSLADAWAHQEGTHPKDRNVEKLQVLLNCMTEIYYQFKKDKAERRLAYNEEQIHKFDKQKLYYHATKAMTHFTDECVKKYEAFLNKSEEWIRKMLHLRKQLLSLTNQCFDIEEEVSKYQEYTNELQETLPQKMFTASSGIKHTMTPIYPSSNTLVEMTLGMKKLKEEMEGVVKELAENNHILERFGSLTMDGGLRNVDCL
compound,measurement,setting,value
O=C1Nc2cc(Br)ccc2/C1=C1/Nc2ccccc2/C1=N\O,residual activity,[1],37%
same,residual activity,[2],89%
same,residual activity,[3],81%
same,residual activity,[4],68%
same,residual activity,[5],58%
same,residual activity,[6],75%
same,residual activity,[7],91%
same,residual activity,[8],68%
same,residual activity,[9],82%
same,residual activity,[10],8%
